CHX counter = affects cycloheximide protein synthesis inhibition readout, counter-screen | cell reporter, cycloheximide protein synthesis inhibition counterscreen | 300,000 compounds, 12% hits | AID 2314 | max response, %; in the data active means max response mostly above about 13%, no sharp cut-off; inactive means mostly below about 14%; further: read at 38.3 µM for the half of the compounds with a filed dose; 0% is about no effect
SARS PLpro yeast = blocks SARS-CoV papain-like protease in a yeast assay | S. cerevisiae expressing SARS-CoV PLpro, growth rescue | Potency, µM (top dose mostly 32.9 µM), for the others: top-dose activity, positive = growth rescue, most hits filed as activators | 330,000 compounds, 0.19% hits; further: potency means the concentration at half of the fitted maximal effect; 0% is about no effect; nearly all actives have a fitted effect of over 55% in size
Shiga inhibitor = Shiga toxin inhibition | Vero cells, Shiga toxin protein synthesis inhibition reporter | inhibition, % at 38.7 µM | 290,000 compounds, 9.2% hits | AID 2315; in the data active means inhibition mostly above about 28%, no sharp cut-off; inactive means mostly below about 43%; further: 0% is about no effect
NS1 function inh = inhibitors of influenza NS1 protein function | AID 2326 | Potency, µM (doses to about 46.1 µM), inactives show at the highest dose activity, positive = more growth | 270,000 compounds, 0.4% hits; further: potency means the concentration at half of the fitted maximal effect; actives are rising curves; nearly all actives have a fitted effect of over 50% in size
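S. cerevisiae expressing influenza A NS1, grown in glucose, washed, then diluted 1:100 into pH 6.0 -URA galactose medium with 23 nl compound. Growth recovery read as OD600; NS1-free strain serves as control.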
TbPYK inhibitor = T. brucei pyruvate kinase inhibition | 410,000 compounds, 0.12% hits | TbPYK enzyme, Kinase-Glo Plus ATP luminescence, 45 min | Potency, µM (top dose mostly 76.8 µM), for inactives: at the highest dose activity, negative = inhibition, most hits filed as inhibitors | AID 624173 | Q57TT1; active means well fitted curve in the direction sought with a large enough effect; inconclusive means small, poorly fitted or top-dose-only effect, or another doubt; inactive means no such curve, though single readings can be large; an effect the other way counts as inactive or inconclusive; further: potency means the concentration at half of the fitted maximal effect; on the % scale 0 is the no-effect control and ±100 the full control effect; nearly all actives have a fitted effect of over 50% in size
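In this concentration-response screen, enzyme-free wells defined baseline while DMSO plates tracked drift. Each reaction combined TbPYK, substrate, compound and 130 uM ADP for 45 min at room temperature. Kinase-Glo Plus luminescence gave the signal.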
LmPK inhibitor = inhibitors of Leishmania mexicana pyruvate kinase; Potency, µM (doses to about 57.5 µM), inactives show top-dose activity change, negative = inhibition, usual class: inhibitors; Q27686; 290,000 compounds, 0.37% hits; AID 1721; purified LmPK, Kinase-Glo ATP luminescence, 1 h; active means well fitted curve in the direction sought with a large enough effect; inconclusive means small, poorly fitted or top-dose-only effect, or another doubt; inactive means no such curve, though single readings can be large; an effect the other way counts as inactive or inconclusive; further: potency means the concentration at half of the fitted maximal effect; on the % scale 0 is the no-effect control and ±100 the full control effect
Target sequence (Q27686 whole entry, looked up): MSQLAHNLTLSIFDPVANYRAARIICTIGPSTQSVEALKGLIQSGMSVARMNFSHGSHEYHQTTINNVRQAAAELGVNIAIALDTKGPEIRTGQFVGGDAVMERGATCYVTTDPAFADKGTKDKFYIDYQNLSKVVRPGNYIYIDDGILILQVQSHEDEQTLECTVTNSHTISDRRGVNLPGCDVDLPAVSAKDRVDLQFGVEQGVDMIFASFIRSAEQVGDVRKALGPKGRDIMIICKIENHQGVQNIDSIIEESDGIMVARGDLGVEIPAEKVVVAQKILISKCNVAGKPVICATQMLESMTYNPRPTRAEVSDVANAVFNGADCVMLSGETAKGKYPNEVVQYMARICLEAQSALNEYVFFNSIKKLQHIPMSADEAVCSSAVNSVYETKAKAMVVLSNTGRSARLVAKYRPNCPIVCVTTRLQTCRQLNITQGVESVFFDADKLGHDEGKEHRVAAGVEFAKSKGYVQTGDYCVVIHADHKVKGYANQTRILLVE
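Screened at intermediate enzyme activity to detect both inhibitors and activators: LmPK at 0.1 nM, with a 0.5 nM enzyme column as activation reference. PEP 0.5 mM, ADP 0.1 mM; ATP detected by luminescence after 1 h.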
* hit, by the source's call; ? = inconclusive; nt = no result given; [ ] = remark or other dose. Shown is part of a subset that was picked to be rich in hits. Unless noted, the call rests on the fitted dose curve.

SMILES	CHX counter	SARS PLpro yeast	Shiga inhibitor	NS1 function inh	TbPYK inhibitor	LmPK inhibitor
Cc1ccc(-c2nc(N3CCN(C)CC3)c3ccccc3n2)cc1	12*	-6%	11	1%	-4%	0%
O=C(/C=C/c1ccco1)Nc1cccc(NC(=O)/C=C/c2ccco2)n1	33*	-1%	103*	18%	-7%	1%
CC(=O)c1cc(C(=O)c2ccccc2)sc1Nc1ccccc1	48*	-4%	61*	-15%	-5%	3%
CCN(CC)C(=O)COc1ccc(/C(C)=N/NC(=O)c2ccccc2O)cc1	28*	17%	46	-8%	3%	10%
CC(C)(C)CN1CCN(CC#Cc2ccccc2)CC1CCO (centres undefined)	17*	7%	34	22%	1%	-3%
O=C(Cn1[nH]c(=O)c2ccccc2c1=O)N1CC=C(c2ccccc2)CC1	-6	-3%	-12	-16%	0%	8%
CCN(CC)C(=O)C1CCCN(c2ncnc3onc(C)c23)C1 (centres undefined)	nt	nt	nt	nt	-1%	nt
CCN(C(=O)c1cc2c(=O)n3ccccc3nc2n1C)C1CCCCC1	37*	-4%	61*	-6%	0%	3%
O=C(Nc1ccc(Br)cc1Cl)c1cnccn1	19*	-1%	30	2%	-8%	-1%
C/C(=N\Nc1nc2ccccc2s1)c1ccc(Br)s1	19*	-5%	41*	14%	2%	3%
COc1ccc(C(=O)CCNc2ccc(F)cc2)cc1	28*	0%	82*	-6%	2%	-1%
Cc1ccc(NC(=O)c2ccccc2NC(=O)CCC(=O)O)cc1	45*	16%	19*	-2%	5%	8%
Clc1ccc(/C=C/c2nc3ccccc3[nH]2)cc1	7	-28%	-12	-61%	?	8.9µM*
O=C(OCc1ccccc1)c1cccc(-c2nnc(-c3ccccc3)o2)c1	-5	-4%	6	?	2%	4%
COc1cccc(/C=C2\SC(N3CCCC(C)C3)=NC2=O)c1OC (centres undefined)	17*	1%	56*	-7%	-9%	0%
C/C=C/C=C/C(=O)Nc1nccs1	17*	6%	8	23%	-16%	-1%
Cc1cccc(C(=O)Nc2ccc(C(=O)OCc3cc(=O)n4c(C)csc4n3)cc2)c1	nt	nt	nt	nt	5%	nt
CCOc1ccc(NC(=O)CN(C)S(=O)(=O)c2ccc3c(c2)c(=O)n(C)c(=O)n3C)cc1	nt	nt	nt	nt	-6%	nt
COCC1CCCN(C(=O)c2cc(COc3cncc(Cl)c3)on2)C1 (centres undefined)	41*	-2%	101*	-1%	-8%	0%
O=C(NCC1(O)CCCCC1)C1CCC(=O)N(Cc2cccc(C(F)(F)F)c2)C1 (centres undefined)	8	12%	-3	5%	3%	3%
O=C(COc1ccc(Cl)cc1)Nc1ccc(C(=O)O)cc1NC(=O)COc1ccc(Cl)cc1	2	?	-6	3%	0%	-3%
O=C(NCc1ccco1)/C(=C/c1ccc(Cl)cc1)NC(=O)c1ccco1	-2	1%	-16	11%	3%	-1%
COc1ccc(-c2nc3c(c4c2C[C@H](c2ccccc2)OC4)CN(S(=O)(=O)c2ccc(C#N)cc2)CC3)c(C)c1	nt	nt	nt	nt	nt	-4%[11.5 µM]
Cc1cc(NC(=O)c2cccc(F)c2)no1	26*	4%	27	-9%	9%	-10%
CCC(=O)Nc1cccc(-c2cnc3ccccc3n2)c1	47*	-1%	36*	-23%	-1%	-16%
SMILES	CHX counter	SARS PLpro yeast	Shiga inhibitor	NS1 function inh	TbPYK inhibitor	LmPK inhibitor
COc1ccccc1OCCCC(=O)Nc1ccc([N+](=O)[O-])cc1Br	0	-1%	-4	-9%	-2%	1%
CCOC(=O)c1cccc(COC(=O)c2cccc(-c3nnc(-c4ccccc4)o3)c2)c1	46*	15%	78*	2%	-8%	-2%
CC(=O)NC(Cc1ccc(F)cc1)C(=O)NC1CCN(C(=O)Nc2ccc(F)cc2)CC1 (centres undefined)	-2	2%	-7	-3%	3%	-5%
COc1ccc(CCN2CC(C(=O)NC3CCCCC3)CC2=O)cc1OC (centres undefined)	28	5%	14	nt	-5%	1%
Nc1nc(-c2ccccc2)cc(N2CCCCC2)n1	3	2%	6	-13%	3%	2%
COc1ccc([C@H]2CC(=O)C[C@@H](CCn3cc(-c4ccc(F)cc4)nn3)O2)cc1	nt	nt	nt	nt	-4%	nt
Cc1cc(NC(=O)/C=C/c2ccco2)ccc1NC(=O)c1ccccc1	29*	0%	53*	?	-3%	3%
CCCc1cc(C(=O)Nc2cc(OC)ccc2OC)cs1	18*	-7%	30*	-40%	0%	-5%
O=C(c1ccccc1)c1ccc2nc(-c3ccco3)c(-c3ccco3)nc2c1	36*	-2%	56*	8%	?	-4%
CCC1(c2ccc(O)cc2)NC(=O)NC1=O (centres undefined)	-7	nt	-11	nt	nt	nt
c1ccc(-n2nc3c(ccc4cnnc43)[nH]2)cc1	43*	-22%	83*	-51%	-2%	-6%
Cn1ccc2cc(NC(=O)Nc3cccnc3)ccc21	30*	nt	49*	nt	-11%	nt
Cc1nc(SCC(=O)Nc2ccc3c(c2)OCCO3)nc(C)c1C	13	-1%	16	nt	-27%	-4%
CC(C)N(C(=S)Nc1cc(S(=O)(=O)N2CCOCC2)ccc1Cl)c1ccccc1	-4	28%	-2	9%	-4%	0%
O=C(O)c1ccc(N/N=C/c2cc3cc4c(cc3nc2Cl)OCCO4)cc1	12*	1%	-2	-3%	-6%	-22%
O=c1oc2cc(Cl)ccc2n1CSc1nc2ccccc2s1	31*	-11%	58*	-3%	-20%	1%
Cc1ccc(N(CN2C(=O)C3C4CCC(C4)C3C2=O)C(=O)c2ccco2)cc1 (centres undefined)	-3	1%	20	-2%	2%	0%
COc1ccc(CCNC2=C(Cl)C(=O)N(CCc3ccccc3)C2=O)cc1OC	12	9%	7	8%	-8%	3%
CCCNC(=O)c1cc(Cl)c(NC(=O)C2=C(C)OCCS2)cc1OC	21	0%	27	-4%	7%	-5%
CC1CN(C(=S)SCCN2C(=O)CCC2=O)CC(C)O1 (centres undefined)	-1	0%	2	1%	-8%	4%
Cc1ccnc(N(C(=O)Nc2ccccc2)C2=NCC(C)(C)S2)c1	43*	0%	59*	4%	-7%	1%
CC(CNC(=O)Cn1c(-c2cccs2)cc2cc(Cl)ccc21)c1ccccc1 (centres undefined)	nt	nt	nt	nt	-2%	nt
CC(C)NC(=O)c1[nH]nc2c1CCc1ccccc1-2	42*	-7%	110*	-7%	3%	-5%
CN1/C(=C\C=C2C(=O)NC(=S)NC2=O)C(C)(C)c2ccccc21	-1	1%	-13	nt	-9%	-15%
C#CCSC1=C(C#N)C(c2cccs2)C(C(=O)OCC)=C(C)N1 (centres undefined)	24*	-8%	35	4%	-9%	0%
COc1ccc(/C(C)=N/NC(=O)C2CC2)cc1	11	0%	42*	-5%	0%	1%
